Data: PMC7826789 (International Journal of Molecular Sciences, 2021)

## Cc1ccc(-c2cc(-c3c[nH]nc3-c3ccccn3)ccn2)cc1 [GW684088]
TGFBR1
  Kinases covered: TGFBR1

## COc1cc(-c2cncc(-c3cnn(C4CCNCC4)c3)c2)cc(OC)c1OC [K05908]
TGFBR1
  Kinases covered: TGFBR1

## CCn1cc(-c2ccnc3[nH]c(-c4cccc(CN(C)C)c4)cc23)c(-c2ccc(NC(=O)N(C)C)cc2)n1 [GSK1070916]
TIE2
  Kinases covered: TIE2

## CCS(=O)(=O)c1ccc(OC)c(Nc2ncc(-c3cccc(OC)c3)o2)c1 [GW580509X]
TNK1
  Kinases covered: TNK1

## COc1cc(N2CCN(C)CC2)ccc1Nc1ncc2c(n1)N(C)c1ccccc1C(=O)N2 [XMD8-87]
TNK2
  Kinases covered: TNK2

## CNS(=O)(=O)c1ccc(N(C)C)c(Nc2ncnc3cc(OC)c(OC)cc23)c1 [GSK114]
TNNI3K
  Kinases covered: TNNI3K
ZAK
  Kinases covered: ZAK

## CC(=O)c1c(C)c2cnc(Nc3ccc(N4CCNCC4)cn3)nc2n(C2CCCC2)c1=O [PFE-PKIS 32]
TTK
  Kinases covered: TTK

## CCS(=O)(=O)c1ccc(OC)c(Nc2ncc(-c3cccc(F)c3)o2)c1 [GW621970X]
YES
  Kinases covered: YES

## CCCS(=O)(=O)Nc1ccc(F)c(-n2cc(-c3cncc(OC)c3)nn2)c1F [BI00865461]
ZAK
  Kinases covered: ZAK

## NC(=O)c1cccnc1COc1cc(-c2ccc(N3CCOCC3)nc2)cc2ncccc12 [BI01125081]
ZAP70
  Kinases covered: ZAP70

## O=C1Nc2ccc(I)cc2C1=Cc1cc(Br)c(O)c(Br)c1 [GW305074X]
cRAF
  Kinases covered: cRAF

## CCn1c(-c2nonc2N)nc2cncc(CNC3CCNCC3)c21 [SB-747651A]
p70S6K
  Kinases covered: p70S6K
